From PubChem BioAssay
Compounds with a hit are over-represented: about 21% of the library has one in this group of screens.
RORgamma inh – blocks mouse ROR gamma transcriptional activity. Drosophila S2 Gal4-RORgamma UAS-luciferase reporter, 20 h. AID 2551. actives 5.4% (n = 310,000). P51450. Potency, µM (titrated, usually from 53.6 µM), usual class: inhibitors; further: nearly all actives have a fitted effect of over 60% in size
Target sequence (P51450 whole entry, looked up, the tested form may be a part): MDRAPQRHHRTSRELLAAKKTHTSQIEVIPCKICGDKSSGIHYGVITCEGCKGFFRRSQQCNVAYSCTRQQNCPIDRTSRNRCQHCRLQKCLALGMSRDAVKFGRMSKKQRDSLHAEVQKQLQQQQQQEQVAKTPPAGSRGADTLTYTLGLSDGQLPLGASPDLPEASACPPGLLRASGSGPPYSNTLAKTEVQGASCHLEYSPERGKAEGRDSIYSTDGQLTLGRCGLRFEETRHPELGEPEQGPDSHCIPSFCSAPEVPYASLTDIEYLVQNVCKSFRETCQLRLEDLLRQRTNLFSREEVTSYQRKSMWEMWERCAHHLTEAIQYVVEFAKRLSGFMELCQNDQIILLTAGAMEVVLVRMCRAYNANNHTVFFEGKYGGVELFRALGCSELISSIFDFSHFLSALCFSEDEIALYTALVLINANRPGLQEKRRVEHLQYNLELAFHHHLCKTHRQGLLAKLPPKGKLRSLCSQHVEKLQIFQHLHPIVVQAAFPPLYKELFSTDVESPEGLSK
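ROR gamma transcriptional activity was tracked as Gal4-UAS luciferase output in stably transfected Drosophila Schneider cells, with compound added 1 hr before 700 uM copper sulfate induction and a 20 hr ambient-temperature incubation.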
IL1B secr inh – inflammasome signaling inhibition, IL-1 beta readout | THP-1 LPS/ATP IL-1B secretion, AlphaLISA, 16 h; hits give low values | activity change, % at 57.5 µM | actives 4.7% (n = 360,000) | AID 743279; in the data active means activity change below about -50%; inconclusive means mostly about -30% to -49%
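Secreted IL-1B measured by AlphaLISA bead assay after 16 h compound exposure of THP-1 cells; compounds (final up to 57.5 uM) added 1 h before LPS (250 ng/mL) and ATP (1.25 mM) stimulation; lower signal means less secretion.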
DT40 TDP1 CPT – DT40-hTDP1 cell growth loss with CPT | chicken DT40 Tdp1-/-;hTDP1 cells + 20 nM CPT, ATP luminescence, 48 h | Potency, µM (highest dose often 46.2 µM), hits mostly inhibitors | actives 12% (n = 420,000) | AID 686979; further: nearly all actives have a fitted effect of over 55% in size
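Chicken DT40 Tdp1-/- cells stably complemented with human TDP1 were seeded at 400 cells/well in medium containing 20 nM camptothecin, exposed to pin-transferred compounds, and grown at 37 °C for at least 48 hr. Viability was read as ATP luminescence.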
ELG1 DNA repair – blocks ELG1-dependent DNA repair in HEK293T cells | HEK293T ELG1-luciferase reporter, luminescence, 16 h; DNA damage induced by 5-fluorouridine | Potency, µM (doses to about 46.1 µM), hits mostly inhibitors | actives 2.3% (n = 330,000); further: nearly all actives have a fitted effect of over 55% in size
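Overnight (16 hr) co-exposure of 2,000 cells/well to 5-fluorouridine and compound at 37 °C preceded detection. Luciferase was quantified via ONE-Glo luminescence; loss of signal denotes inhibition.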
TDP1 cell noCPT – qHTS for Inhibitors of human tyrosyl-DNA phosphodiesterase 1 (TDP1): qHTS in cells in absence of CPT. actives 15% (n = 420,000). DT40 Tdp1-/- hTDP1 cells, no CPT, ATP luminescence, 48 h. Potency, µM (top dose mostly 46.2 µM), usual class: inhibitors; further: nearly all actives have a fitted effect of over 55% in size
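Chicken DT40 Tdp1-/- cells complemented with human TDP1, screened without camptothecin (DMSO vehicle only), 400 cells/well. Compounds pin-transferred, cells incubated at 37 °C for at least 48 hr. Growth read as ATP-dependent luminescence (CellTiter-Glo, 30 min at RT).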
VP16 counter – Gal4-VP16 reporter inhibition counter-screen; Potency, µM (titrated, usually from 53.6 µM), most hits filed as inhibitors; actives 3.5% (n = 310,000); Drosophila S2 Gal4-VP16 UAS-luciferase, luminescence, 20 h;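 further: Gal4-VP16 expression switched on by copper sulfate through the metallothionein promoter; nearly all actives have a fitted effect of over 50% in size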
Large screens that a line does not name were inactive. Unless noted, the call rests on the fitted dose curve; in most records, active means well fitted curve in the direction sought with a large enough effect; inconclusive means small, poorly fitted or top-dose-only effect, or another doubt; inactive means no such curve, though single readings can be large; an effect the other way counts as inactive or inconclusive.

Cc1cc(N2CCN(c3ccccc3)CC2)n2cc(-c3ccccc3)nc2n1	IL1B secr inh -68, DT40 TDP1 CPT inconclusive, ELG1 DNA repair inconclusive, TDP1 cell noCPT 10µM
CCN1C(=NCCOC)N[C@@H](c2cccc(F)c2)C(C(=O)OC)=C1C	none
C=CCSc1nc(-c2ccc(OC)cc2)c(C#N)c(=O)n1CC=C	IL1B secr inh -102, DT40 TDP1 CPT 16µM, TDP1 cell noCPT 26µM
COC(=O)[C@]12CCCCC=C1N(Cc1cccc3ccccc13)C(=O)[C@H](CC(=O)N1CCCC1)C2	DT40 TDP1 CPT inconclusive, TDP1 cell noCPT 20.6µM (no result: RORgamma inh, ELG1 DNA repair, VP16 counter)
COc1ccc(CC(=O)NC(C)CCc2ccccc2)cc1OC (stereo not drawn)	TDP1 cell noCPT inconclusive
O=C(OCCOc1cccc(Cl)c1)c1cc(S(=O)(=O)N2CCOCC2)ccc1F	DT40 TDP1 CPT inconclusive, TDP1 cell noCPT inconclusive (no result: RORgamma inh, VP16 counter)
COc1ccc(CCC(=O)NCc2ccc3c(c2)CCN3C(=O)c2cccc(C)c2)cc1	DT40 TDP1 CPT 5.8µM, TDP1 cell noCPT 4.6µM (no result: RORgamma inh, IL1B secr inh, ELG1 DNA repair, VP16 counter)
CC(=O)c1ccc(S(=O)(=O)NCC2(N3CCOCC3)CCCCC2)cc1	none (no result: RORgamma inh, VP16 counter)
COc1ccc(NC(=O)c2scc(S(=O)(=O)C(C)C)c2N)cc1	ELG1 DNA repair inconclusive, TDP1 cell noCPT inconclusive
O=C(COC(=O)/C=C/c1ccccc1Cl)NC(=O)NCc1ccccc1	DT40 TDP1 CPT inconclusive (no result: RORgamma inh, VP16 counter)
Cc1ccc(-n2[nH]c(C)c(/C=N/c3cccc(C)n3)c2=O)cc1	DT40 TDP1 CPT inconclusive, ELG1 DNA repair inconclusive
C=C1C=CS(=O)(=O)N(C(CC(C)C)C(=O)OC)C1 (stereo not drawn)	none (no result: IL1B secr inh, DT40 TDP1 CPT, ELG1 DNA repair, TDP1 cell noCPT)
COc1ccc(Cl)cc1NC(=O)c1noc2c1CCCC2	none
CC(C)CC1NC(=O)c2ccccc2-n2c1nc1ccc(F)cc1c2=O (stereo not drawn)	none (no result: RORgamma inh, IL1B secr inh, DT40 TDP1 CPT, TDP1 cell noCPT, VP16 counter)
CC1(C)CCCC(C)(C)N1CC(O)COCCOc1ccc(Br)cc1 (stereo not drawn)	RORgamma inh inconclusive, DT40 TDP1 CPT inconclusive, TDP1 cell noCPT 16µM
O=C1[C@@H]2[C@H]3[C@H](O)[C@H](O)C/C(=N/OCc4ccccc4)[C@H]3CC[C@H]2C(=O)N1c1ccc(F)cc1F	none (no result: IL1B secr inh, DT40 TDP1 CPT, ELG1 DNA repair, TDP1 cell noCPT)
CN(C)Cc1ccccc1-c1nc(NCc2ccccc2)c2ccccc2n1	DT40 TDP1 CPT 16.4µM, TDP1 cell noCPT 6.51µM (no result: IL1B secr inh, ELG1 DNA repair)
CCCNC(=O)c1ccc2c(c1)nc1n2CCCCC1	none (no result: RORgamma inh, IL1B secr inh, ELG1 DNA repair, VP16 counter)
Cc1ccc(-c2nc(CSCC(=O)N3CCN(c4ccccn4)CC3)c(C)o2)cc1	RORgamma inh inconclusive, DT40 TDP1 CPT 18µM, ELG1 DNA repair 10µM, TDP1 cell noCPT 21µM, VP16 counter inconclusive
CCN(/N=C/C=C/c1ccccc1)c1cc(=O)n(C)c(=O)[nH]1	DT40 TDP1 CPT 1.46µM
Cn1c(=O)c2c(nc(N/N=C/c3cccs3)n2Cc2ccccc2)n(C)c1=O	RORgamma inh inconclusive, DT40 TDP1 CPT inconclusive, ELG1 DNA repair 6.51µM, TDP1 cell noCPT 23.1µM, VP16 counter inconclusive
O=C(NCc1ccccc1)C1=C[C@@H](c2csc3ccccc23)C[C@@H](OCc2ccc(CO)cc2)O1	RORgamma inh inconclusive, IL1B secr inh inconclusive, DT40 TDP1 CPT 2.9µM, TDP1 cell noCPT 4.6µM
Cc1nn(S(=O)(=O)c2ccc(Cl)cc2)c(C)c1S(=O)(=O)N1CCCCCC1	none (no result: RORgamma inh, IL1B secr inh, ELG1 DNA repair, VP16 counter)
O=C(NCc1ccccc1)C1c2ccccc2OCC(=O)N1Cc1ccco1 (stereo not drawn)	none (no result: RORgamma inh, ELG1 DNA repair, VP16 counter)
COc1ccc(C(=O)NNC(=O)CSc2nnc(-c3cccnc3)o2)cc1	VP16 counter inconclusive
CCOC(=O)C1CCCN(Cc2c(C(=O)N3CCCCC3)nc3c(C)cccn23)C1 (stereo not drawn)	TDP1 cell noCPT inconclusive
Cc1cc(C(=O)NCCc2ccc(Cl)cc2)c2ccccc2n1	TDP1 cell noCPT inconclusive
Cc1ccc(-n2ncc(-c3n[nH]c(=S)o3)c2N)cc1C	TDP1 cell noCPT inconclusive (no result: RORgamma inh, ELG1 DNA repair, VP16 counter)
CC1CCCN(C(=O)COc2ccc(NC(=O)c3cccs3)cc2)C1 (stereo not drawn)	IL1B secr inh -57
COC(=O)c1ccc(N=c2sc(C(=O)OC)cc(=O)n2C)cc1	DT40 TDP1 CPT 21µM, ELG1 DNA repair inconclusive, TDP1 cell noCPT 26µM
CC1CN=C(c2ccccc2)O1 (stereo not drawn)	none (no result: RORgamma inh, ELG1 DNA repair, VP16 counter)
COc1ccc(CCNCc2ccc(OCc3ccccc3)cc2)cc1	IL1B secr inh -99, DT40 TDP1 CPT inconclusive, TDP1 cell noCPT inconclusive
CC(=O)c1ccc(/C=C/c2nc3ccccc3n2C)o1	RORgamma inh 10µM, DT40 TDP1 CPT inconclusive, ELG1 DNA repair inconclusive, TDP1 cell noCPT inconclusive, VP16 counter inconclusive
COc1ccc(CCNCc2csc3nc4ccccc4n23)cc1OC	DT40 TDP1 CPT 12µM, TDP1 cell noCPT 9.2µM, VP16 counter 6.3µM
CC(C)(C)OC(=O)N1CCC(NC(=O)c2nc[nH]c2C(=O)NCc2ccccc2)CC1	DT40 TDP1 CPT inconclusive, TDP1 cell noCPT 23.1µM (no result: RORgamma inh, VP16 counter)
O=C(NCc1ccc(F)cc1)C(=O)Nc1nc(C23CC4CC(CC(C4)C2)C3)cs1	RORgamma inh 5.62µM, DT40 TDP1 CPT inconclusive, TDP1 cell noCPT inconclusive, VP16 counter 3.98µM
CC(C)CC1Nc2ccc(C(=O)NCCCN3CCOCC3)cc2NC1=O (stereo not drawn)	DT40 TDP1 CPT 26µM, TDP1 cell noCPT 16µM
Cc1cc(OC(C)C(N)=O)nc(-c2ccccc2)n1 (stereo not drawn)	none
COc1ccc(OC)c(S(=O)(=O)N2CCC(C(=O)Nc3ccc(C)c(C)c3)CC2)c1	DT40 TDP1 CPT 16µM, ELG1 DNA repair inconclusive, TDP1 cell noCPT 21µM
CCC(C(=O)Nc1ccccc1OC)n1c(C(=O)OC)cc2ccsc21 (stereo not drawn)	IL1B secr inh -57, DT40 TDP1 CPT 21µM, TDP1 cell noCPT inconclusive
